# Results: PubChem BioAssay (Tox21)
# Inconclusive results are not listed. Where a call stands in place of a potency, no number is given. Calls of active or inactive are those of the source. The call rests on the fitted dose curve; in most records, active means well fitted curve in the direction sought with a large enough effect in the repeat runs; inconclusive means weak or mixed curves; inactive means no such curve, though single readings can be large; an effect the other way counts as inactive or inconclusive.
# Molecular target: Cytochrome P450 2C19 (Homo sapiens) (UniProt P33261)
# Assay: Cytochrome P450 Family 2 Subfamily C Member 19 (CYP2C19) small molecule antagonists: luciferase reporter qHTS assay (AID 1671197); further: nearly all actives have a fitted effect of over 65% in size
# Conditions: P450-Glo CYP2C19 enzyme, luciferin luminescence, 1 h; series mostly up to 52.9 µM
# Procedure, shortened: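 P450-Glo CYP2C19 system: enzyme-substrate mix with compound 10 min at room temperature, then NADPH regeneration solution, 1 h at 37C. Proluciferin-to-luciferin conversion detected by luminescence after 20 min with detection reagent; ketoconazole as positive control.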
# Potency means the concentration at half of the fitted maximal effect.
# Chain of Cytochrome P450 2C19 (Homo sapiens) (P33261 whole entry, looked up): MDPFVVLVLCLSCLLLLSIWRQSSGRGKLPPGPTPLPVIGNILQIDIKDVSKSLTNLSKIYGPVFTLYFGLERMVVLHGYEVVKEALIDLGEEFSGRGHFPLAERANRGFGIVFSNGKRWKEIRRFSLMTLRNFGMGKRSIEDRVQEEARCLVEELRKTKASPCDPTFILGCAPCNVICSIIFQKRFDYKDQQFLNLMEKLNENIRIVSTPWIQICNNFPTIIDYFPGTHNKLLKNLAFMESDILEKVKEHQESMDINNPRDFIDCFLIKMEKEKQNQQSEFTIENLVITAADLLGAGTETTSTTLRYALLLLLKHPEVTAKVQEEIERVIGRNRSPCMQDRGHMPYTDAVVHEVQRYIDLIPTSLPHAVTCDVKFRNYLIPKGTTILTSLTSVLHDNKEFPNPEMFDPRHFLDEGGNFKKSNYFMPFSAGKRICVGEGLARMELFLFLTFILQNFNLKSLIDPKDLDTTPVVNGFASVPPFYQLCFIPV
row,SMILES,Potency
1,C=C/C(C)=C/C/C=C(\C)CCC=C(C)C,31.7 µM (active)
2,CO[C@]1(NC(=O)CSC(F)F)C(=O)N2C(C(=O)O)=C(CSc3nnnn3CCO)CO[C@H]21,inactive
3,CCC(C)(C)OC,inactive
4,CCCCCCNC(=O)n1cc(F)c(=O)[nH]c1=O,34.7 µM (active)
5,CCCCCCCCCI,inactive
6,CN(C)CCN1C(=O)c2ccccc2N(C)c2ccccc21,inactive
7,OC[C@H]1O[C@@H](n2cnc3c(=S)nc[nH]c32)[C@H](O)[C@@H]1O,7.76 µM (active)
8,CCCCCCCCN,inactive
9,Nc1nc2ccc([N+](=O)[O-])cc2s1,35.6 µM (active)
10,Oc1cccc(O)c1O,70.4 µM (active)
11,CN1C(=O)c2ccccc2C1=O,79.6 µM (active)
12,CNC(=O)c1cnn(-c2nc(N)c3ncn([C@@H]4O[C@H](CO)[C@@H](O)[C@H]4O)c3n2)c1,inactive
13,Cc1cc(O)c(C)c(C)c1O,inactive
14,CCOc1cccc(-n2cc(C(=O)N3CCN(c4cc(C(=O)O)c5ccccc5c4)CC3)nc2-c2ccc(C)cc2)c1,53.8 µM (active)
15,COc1ccccc1Oc1c(NS(=O)(=O)c2ccc(C(C)(C)C)cc2)nc(-c2ncccn2)nc1OCCO,inactive
16,CCC(=O)C1CC(C(C)C)CC=C1C (centres undefined),35.6 µM (active)

# Molecular target: Cytochrome P450 2C9 (Homo sapiens) (UniProt P11712)
# Assay: Cytochrome P450 Family 2 Subfamily C Member 9 (CYP2C9) small molecule antagonists: luciferase reporter qHTS assay (AID 1671198); further: nearly all actives have a fitted effect of over 50% in size
# Conditions: P450-Glo CYP2C9 enzyme assay, luciferin luminescence; series mostly up to 115 µM
# Procedure, shortened: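 P450-Glo proluciferin substrate with CYP2C9 enzyme; 10 min RT preincubation, then NADPH regeneration 1 h at 37C; luciferin detection reagent 20 min RT, luminescence in relative luminescence units.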
# Chain of Cytochrome P450 2C9 (Homo sapiens) (P11712 whole entry, looked up): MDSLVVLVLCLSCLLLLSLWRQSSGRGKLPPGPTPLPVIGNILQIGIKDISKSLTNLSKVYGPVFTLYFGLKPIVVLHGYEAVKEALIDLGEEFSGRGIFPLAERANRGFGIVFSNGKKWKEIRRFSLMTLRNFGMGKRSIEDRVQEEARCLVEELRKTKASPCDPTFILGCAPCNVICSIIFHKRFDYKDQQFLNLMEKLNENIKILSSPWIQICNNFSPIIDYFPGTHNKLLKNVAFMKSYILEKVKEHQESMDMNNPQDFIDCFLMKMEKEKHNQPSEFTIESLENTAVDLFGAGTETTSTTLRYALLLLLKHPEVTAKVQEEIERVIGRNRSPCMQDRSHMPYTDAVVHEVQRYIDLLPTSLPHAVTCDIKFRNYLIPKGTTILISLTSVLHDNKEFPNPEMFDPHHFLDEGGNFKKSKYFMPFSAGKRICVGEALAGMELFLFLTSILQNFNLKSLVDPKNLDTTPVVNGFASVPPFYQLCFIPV
row,SMILES,Potency
1,C=C/C(C)=C/C/C=C(\C)CCC=C(C)C,31.7 µM (active)
2,CO[C@]1(NC(=O)CSC(F)F)C(=O)N2C(C(=O)O)=C(CSc3nnnn3CCO)CO[C@H]21,inactive
3,CC1(C)O[C@@H]2C[C@H]3[C@@H]4C[C@H](F)C5=CC(=O)C=C[C@]5(C)[C@H]4[C@@H](O)C[C@]3(C)[C@]2(C(=O)CO)O1,inactive
4,CCC(C)(C)OC,inactive
5,CCCCCCNC(=O)n1cc(F)c(=O)[nH]c1=O,15.5 µM (active)
6,CN(C)CCN1C(=O)c2ccccc2N(C)c2ccccc21,inactive
7,CC(=O)OCCN(CCOC(C)=O)c1ccc(N=Nc2ccc([N+](=O)[O-])cc2C#N)cc1,15.9 µM (active)
8,CC1CC(OC(=O)C(O)c2ccccc2)CC(C)(C)N1C (centres undefined),inactive
9,OC[C@H]1O[C@@H](n2cnc3c(=S)nc[nH]c32)[C@H](O)[C@@H]1O,13.8 µM (active)
10,CCCCCCCCN,inactive
11,CC(C)(O)c1ccc(CNC(=O)c2cccnc2Oc2ccc3nonc3c2)cc1,25.2 µM (active)
12,OC1(c2ccccc2)CCNCC1,inactive
13,CN1C(=O)c2ccccc2C1=O,10 µM (active)
14,CCCCCC[C@@H](O)C/C=C\CCCCCCCC(=O)OCC(O)CO (some centres undefined),11.2 µM (active)
15,Clc1cc(Cl)nc(Cl)n1,inactive
16,O=C(O)CCCCCCCCCCCBr,inactive
17,C1C[C@@H]2[C@H]3CC[C@H](C3)[C@@H]2C1,inactive
18,O=C1c2ccccc2C(=O)c2c(O)c(O)cc(O)c21,63.3 µM (active)
19,CNC(=O)c1cnn(-c2nc(N)c3ncn([C@@H]4O[C@H](CO)[C@@H](O)[C@H]4O)c3n2)c1,inactive
20,Cc1[nH]cnc1CN1CCc2c(c3ccccc3n2C)C1=O,2.19 µM (active)
21,CCOc1cccc(-n2cc(C(=O)N3CCN(c4cc(C(=O)O)c5ccccc5c4)CC3)nc2-c2ccc(C)cc2)c1,67.7 µM (active)

# Molecular target: Cytochrome P450 1A2 (Homo sapiens) (UniProt P05177)
# Assay: Cytochrome P450 Family 1 Subfamily A Member 2 (CYP1A2) small molecule antagonists: luciferase reporter qHTS assay (AID 1671199); further: nearly all actives have a fitted effect of over 50% in size
# Conditions: P450-Glo CYP1A2 enzyme, luciferin luminescence, 1 h; series mostly up to 53 µM
# Procedure, shortened: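 Signal from luciferin formed by CYP1A2 from a proluciferin substrate is read as luminescence, expressed in relative luminescence units. Compounds sit with enzyme 10 min, NADPH-driven reaction runs 1 h, all at room temperature.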
# Chain of Cytochrome P450 1A2 (Homo sapiens) (P05177 whole entry, looked up): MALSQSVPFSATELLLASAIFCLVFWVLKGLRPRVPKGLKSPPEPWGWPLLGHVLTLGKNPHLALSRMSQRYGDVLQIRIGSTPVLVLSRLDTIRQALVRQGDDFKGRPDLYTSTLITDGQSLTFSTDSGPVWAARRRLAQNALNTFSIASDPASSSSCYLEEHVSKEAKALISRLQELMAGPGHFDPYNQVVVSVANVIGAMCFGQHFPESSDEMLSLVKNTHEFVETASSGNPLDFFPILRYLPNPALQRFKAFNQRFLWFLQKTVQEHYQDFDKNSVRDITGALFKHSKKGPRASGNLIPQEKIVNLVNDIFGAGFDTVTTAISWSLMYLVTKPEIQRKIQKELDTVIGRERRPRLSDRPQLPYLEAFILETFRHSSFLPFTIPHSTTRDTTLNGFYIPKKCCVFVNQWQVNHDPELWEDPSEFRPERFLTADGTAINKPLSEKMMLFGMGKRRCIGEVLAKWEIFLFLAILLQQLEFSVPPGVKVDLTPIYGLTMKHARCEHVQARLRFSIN
row,SMILES,Potency
1,CN1C[C@H](C(=O)N[C@]2(C)O[C@@]3(O)[C@@H]4CCCN4C(=O)[C@H](Cc4ccccc4)N3C2=O)C[C@@H]2c3cccc4[nH]cc(c34)C[C@H]21,inactive
2,C=C/C(C)=C/C/C=C(\C)CCC=C(C)C,inactive
3,CC1(C)O[C@@H]2C[C@H]3[C@@H]4C[C@H](F)C5=CC(=O)C=C[C@]5(C)[C@H]4[C@@H](O)C[C@]3(C)[C@]2(C(=O)CO)O1,inactive
4,CCCCCCNC(=O)n1cc(F)c(=O)[nH]c1=O,inactive
5,CCCCCCCCCI,inactive
6,CN(C)CCN1C(=O)c2ccccc2N(C)c2ccccc21,inactive
7,CC1CC(OC(=O)C(O)c2ccccc2)CC(C)(C)N1C (centres undefined),inactive
8,CC/C=C1/OC(=O)c2ccccc21,5.51 µM (active)
9,Nc1nc2ccc([N+](=O)[O-])cc2s1,9.74 µM (active)
10,OC1(c2ccccc2)CCNCC1,inactive
11,CN1C(=O)c2ccccc2C1=O,24.5 µM (active)
12,CCCCCC[C@@H](O)C/C=C\CCCCCCCC(=O)OCC(O)CO (some centres undefined),inactive
13,O=C1c2ccccc2C(=O)c2c(O)c(O)cc(O)c21,35.6 µM (active)
14,Cc1[nH]cnc1CN1CCc2c(c3ccccc3n2C)C1=O,0.812 µM (active)
15,CCC(=O)C1CC(C(C)C)CC=C1C (centres undefined),63.3 µM (active)

# Molecular target: Voltage-gated inwardly rectifying potassium channel KCNH2 (Homo sapiens) (UniProt Q12809)
# Assay: Human Ether-a-go-go-Related Gene (hERG) channel small molecule antagonists: fluorescence cell-based qHTS assay (AID 1671200); further: nearly all actives have a fitted effect of over 50% in size
# Conditions: hERG-U2OS cells, FluxOR thallium flux fluorescence; series mostly up to 76.8 µM
# Procedure, shortened: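 First, 1000 cells per well are seeded and cultured overnight at 37 C. Next, FluxOR II dye is loaded for 1 h at room temperature, protected from light. After 10 more minutes, stimulus is added and fluorescence is read.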
# Chain of Voltage-gated inwardly rectifying potassium channel KCNH2 (Homo sapiens) (Q12809 whole entry, looked up): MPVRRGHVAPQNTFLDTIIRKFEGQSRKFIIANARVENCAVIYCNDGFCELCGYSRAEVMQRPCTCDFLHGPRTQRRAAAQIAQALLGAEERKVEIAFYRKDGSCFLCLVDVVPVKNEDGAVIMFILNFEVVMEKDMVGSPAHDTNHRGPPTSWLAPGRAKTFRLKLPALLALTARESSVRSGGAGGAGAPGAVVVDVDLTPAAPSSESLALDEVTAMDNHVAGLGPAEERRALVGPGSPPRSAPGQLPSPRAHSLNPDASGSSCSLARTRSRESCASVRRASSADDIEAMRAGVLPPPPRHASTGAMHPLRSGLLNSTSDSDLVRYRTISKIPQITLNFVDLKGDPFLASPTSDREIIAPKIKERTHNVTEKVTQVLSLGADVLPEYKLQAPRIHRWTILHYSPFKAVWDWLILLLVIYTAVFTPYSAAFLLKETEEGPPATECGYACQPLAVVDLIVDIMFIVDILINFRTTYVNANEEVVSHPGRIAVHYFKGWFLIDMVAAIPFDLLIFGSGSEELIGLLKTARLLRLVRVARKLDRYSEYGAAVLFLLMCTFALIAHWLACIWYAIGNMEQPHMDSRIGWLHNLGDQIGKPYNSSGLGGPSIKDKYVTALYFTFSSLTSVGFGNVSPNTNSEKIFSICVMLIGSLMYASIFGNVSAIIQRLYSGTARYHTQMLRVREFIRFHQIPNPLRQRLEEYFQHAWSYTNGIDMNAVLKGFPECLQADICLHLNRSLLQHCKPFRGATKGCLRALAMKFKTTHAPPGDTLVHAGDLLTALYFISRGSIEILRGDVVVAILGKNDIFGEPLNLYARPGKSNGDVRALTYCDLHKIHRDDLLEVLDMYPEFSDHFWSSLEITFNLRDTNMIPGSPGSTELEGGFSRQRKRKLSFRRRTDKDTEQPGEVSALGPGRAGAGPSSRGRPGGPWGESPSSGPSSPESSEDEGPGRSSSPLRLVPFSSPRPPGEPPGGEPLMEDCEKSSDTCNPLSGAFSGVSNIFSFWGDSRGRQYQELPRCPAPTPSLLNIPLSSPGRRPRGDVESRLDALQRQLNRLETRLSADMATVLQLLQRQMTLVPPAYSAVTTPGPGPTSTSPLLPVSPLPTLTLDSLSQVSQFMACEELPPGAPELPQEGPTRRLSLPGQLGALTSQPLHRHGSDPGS
row,SMILES,Potency
1,CC(C)C(O)(c1ccc(OC(F)(F)F)cc1)c1cncnc1 (centres undefined),inactive
2,OCCN1CCN(CCCN2c3ccccc3Sc3ccc(Cl)cc32)CC1,2.68 µM (active)
3,C=C/C(C)=C/C/C=C(\C)CCC=C(C)C,inactive
4,CO[C@]1(NC(=O)CSC(F)F)C(=O)N2C(C(=O)O)=C(CSc3nnnn3CCO)CO[C@H]21,inactive
5,CC(C)C=O,inactive
6,CC1(C)O[C@@H]2C[C@H]3[C@@H]4C[C@H](F)C5=CC(=O)C=C[C@]5(C)[C@H]4[C@@H](O)C[C@]3(C)[C@]2(C(=O)CO)O1,inactive
7,CCC(C)(C)OC,inactive
8,O=c1c(O)c(-c2ccc(O)cc2)oc2cc(O)cc(O)c12,inactive
9,CCCCCCNC(=O)n1cc(F)c(=O)[nH]c1=O,inactive
10,CCCCCCCCCI,inactive
11,CCOC(=O)OC(C)OC(=O)[C@@H]1N2C(=O)[C@@H](NC(=O)[C@H](N)c3ccccc3)[C@H]2SC1(C)C (some centres undefined),inactive
12,CN(C)CCN1C(=O)c2ccccc2N(C)c2ccccc21,inactive
13,CCOC(=O)C1=C(C)NC(C)=C(C(=O)OC)C1c1cccc(Cl)c1Cl (centres undefined),inactive
14,CC(=O)OCCN(CCOC(C)=O)c1ccc(N=Nc2ccc([N+](=O)[O-])cc2C#N)cc1,17.4 µM (active)
15,CC1CC(OC(=O)C(O)c2ccccc2)CC(C)(C)N1C (centres undefined),inactive
16,CC/C=C1/OC(=O)c2ccccc21,inactive
17,OC[C@H]1O[C@@H](n2cnc3c(=S)nc[nH]c32)[C@H](O)[C@@H]1O,inactive
18,CCCCCCCCN,inactive
19,Nc1nc2ccc([N+](=O)[O-])cc2s1,inactive

row,SMILES,Potency
1,CC(C)(O)c1ccc(CNC(=O)c2cccnc2Oc2ccc3nonc3c2)cc1,inactive
2,OC1(c2ccccc2)CCNCC1,inactive
3,Oc1cccc(O)c1O,inactive
4,CN1C(=O)c2ccccc2C1=O,inactive
5,CCCCCC[C@@H](O)C/C=C\CCCCCCCC(=O)OCC(O)CO (some centres undefined),inactive
6,Nc1cccc2c1CN(C1CCC(=O)NC1=O)C2=O (centres undefined),inactive
7,Clc1cc(Cl)nc(Cl)n1,inactive
8,CC1(C)[C@@H](OC(=O)CCC(=O)O)CC[C@]2(C)[C@H]3C(=O)C=C4[C@@H]5C[C@@](C)(C(=O)O)CC[C@]5(C)CC[C@@]4(C)[C@]3(C)CC[C@@H]12,inactive
9,O=C(O)CCCCCCCCCCCBr,inactive
10,C1C[C@@H]2[C@H]3CC[C@H](C3)[C@@H]2C1,inactive
11,O=C1c2ccccc2C(=O)c2c(O)c(O)cc(O)c21,inactive
12,CNC(=O)c1cnn(-c2nc(N)c3ncn([C@@H]4O[C@H](CO)[C@@H](O)[C@H]4O)c3n2)c1,inactive
13,CCC1NC(=O)c2cc(S(N)(=O)=O)c(Cl)cc2N1 (centres undefined),inactive
14,C[C@@H](CN(C)C)CN1c2ccccc2Sc2ccccc21,9.52 µM (active)
15,Cc1cc(O)c(C)c(C)c1O,inactive
16,O=c1cc(-c2ccccc2)oc2cc(O)cc(O)c12,inactive
17,COc1ccccc1Oc1c(NS(=O)(=O)c2ccc(C(C)(C)C)cc2)nc(-c2ncccn2)nc1OCCO,inactive
18,CCC(=O)C1CC(C(C)C)CC=C1C (centres undefined),inactive
